# Calb biofilm kill: kills Candida albicans biofilms | C. albicans biofilm + clotrimazole, Alamar Blue | inhibition, % at 6 µM | actives 0.14% (n = 85,000);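 active = inhibition above 20%; inactive = inhibition below 20%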;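 also: preformed 24 hr biofilms exposed to compound for 48 hr; 0% = biofilm without compound and 100% = blank killed by clotrimazole plus chlorhexidine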
# MRP resist rev: compounds reversing MRP-mediated drug resistance. H69AR cells + 2 uM doxorubicin, CellTiter-Glo, 72 h. differential viability (reversal), % at 10 µM. actives 0.04% (n = 85,000). AID 602;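 active = viability drop by adding the cancer drug above about 55%, with treated viability meeting a 40% cutoff, limit read from the data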;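 also: viability without doxorubicin minus viability with 2 µM doxorubicin for each compound; larger differential means the compound sensitizes cells more to doxorubicin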
# Smad3 FoxH1 inh: inhibitors of human Smad3 transcription factor binding; TR-FRET Smad3/Dy647-FoxH1 peptide binding, europium anti-His; P84022; inhibition, % at 25 µM; actives 0.29% (n = 88,000);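 active = compounds that reduce the energy-transfer binding signal between the protein and its labelled peptide by more than half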;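 also: 0% = Smad3 plus labelled peptide maximal FRET and 100% = peptide-only background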
# Target sequence (P84022 whole entry, looked up): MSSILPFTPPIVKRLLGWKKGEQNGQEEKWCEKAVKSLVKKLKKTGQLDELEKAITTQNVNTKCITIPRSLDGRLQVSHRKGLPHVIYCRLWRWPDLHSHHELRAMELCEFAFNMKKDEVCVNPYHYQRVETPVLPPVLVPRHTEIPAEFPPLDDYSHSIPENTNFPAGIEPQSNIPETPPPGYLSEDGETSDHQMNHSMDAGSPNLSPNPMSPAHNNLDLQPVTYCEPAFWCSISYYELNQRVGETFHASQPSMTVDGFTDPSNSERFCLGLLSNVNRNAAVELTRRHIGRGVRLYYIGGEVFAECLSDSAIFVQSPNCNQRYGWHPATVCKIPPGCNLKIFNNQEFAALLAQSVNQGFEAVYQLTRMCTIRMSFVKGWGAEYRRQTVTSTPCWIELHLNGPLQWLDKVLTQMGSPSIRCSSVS
# MRP1 act: activators of MRP-1; H69AR cells + doxorubicin, viability rescue, CellTiter-Glo; viability increase, % at 10 µM; actives 0.61% (n = 140,000);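 active = viability gain under doxorubicin at or above a set limit, the compound median plus 3 SD, cut at about 4.7% in these data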;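 also: MRP-1 overexpressing cells given doxorubicin 25 µM after compound pretreatment; 18-22 h compound pretreatment then 72 h with doxorubicin before readout; 0% = doxorubicin-only wells and 100% = vehicle-treated cells without doxorubicin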
# Starred values were filed as active, the others as inactive; . = no result shown; [ ] = dose if it differs, or a comment. Rows were chosen to be rich in hits. Some 0.83% of all compounds tested hit in one or more screens of this group.
SMILES,Calb biofilm kill,MRP resist rev,Smad3 FoxH1 inh,MRP1 act
COc1ccc(C2C(C(=O)OCC(=O)NC(C)(C)C)CCC(=O)N2c2ccc(C)cc2)cc1OC (stereo not drawn),.,.,.,5.7*
CCNc1oc(-c2ccc(OC)cc2)nc1S(=O)(=O)c1ccc(Br)cc1,6,-3,10,2
Brc1ccc(CSc2ncn[nH]2)cc1,6,-3,2,4.9*
O=C(c1ccco1)N1CCN=C1SCc1ccc(F)cc1,2,23,-2,6.0*
Cn1c(=O)c2[nH]c([C@@H]3CC(=O)C[C@H](c4nc5c([nH]4)c(=O)n(C)c(=O)n5C)N3)nc2n(C)c1=O,.,.,42,.
CN1CCCc2cc(C=O)ccc21,8,11,-3,0
Cc1ccc(S(=O)(=O)O[C@H]2C[C@@H](C(C)(C)C)CC[C@@H]2c2ccccc2)cc1,.,.,3,.
CCCN1CCCc2cc(CN)ccc21,10,-8,53*,-6
CCCCCCCOc1ccc(-c2ccc(C#N)cn2)cc1,.,.,.,5.1*
O=c1c2c([nH]c3ccc(Br)cc13)CCCC2,3,-31,-4,.
CN(C)CCNc1nc2c(c(=O)n(C)c(=O)n2C)n1C,.,.,4,.
CCn1c(COc2ccc(Cl)cc2)nnc1SCc1nc2ccccc2[nH]1,2,-30,-5,6.8*
CC(/C=C1\SC(=O)N(CCCC(=O)O)C1=O)=C\c1ccccc1,.,.,.,-3
O=C(NC(=S)NC(=O)c1ccccc1F)c1ccccc1F,.,.,.,7.1*
OCCNc1ncnc2c1ncn2[C@H]1O[C@@H](CO)[C@H](O)[C@H]1O,.,.,25,.
CSc1nnc(-c2sc3cc(C(F)(F)F)cnc3c2-c2cccnc2)n1C,54*,-31,-14,0
Cc1ccc(C)c(N2CCN(C(=O)c3ccc4nc(-c5ccco5)c(-c5ccco5)nc4c3)CC2)c1,6,1,-10,9.9*
N#Cc1nc(COc2ccccc2)oc1N1CCOCC1,8,19,4,1
CCCOc1ccc(CSc2ncn[nH]2)cc1,7,14,1,7.4*
N=c1oc2c3c4c(cc2cc1C(=O)Nc1ccccc1)CCCN4CCC3,.,.,.,6.4*
CSc1ncnc2c1ncn2CC(=O)[C@@H]1CC[C@@H]2[C@H]3CCC4=CC(=O)CC[C@@]4(C)[C@@H]3CC[C@]21C,.,.,15,.
Cc1cc(N2CCN(C)CC2)nc2ccc(NC(=O)c3cccnc3Cl)cc12,61*,6,5,-2
O=C(O)[C@H](Cc1ccc(O)c([N+](=O)[O-])c1)N1C(=O)c2ccccc2C1=O,.,.,9,.
Nc1nc(-c2cc(-c3cccc4ccccc34)nc(N)n2)cc(-c2cccc3ccccc23)n1,.,.,10,.
O=C(CSc1ccc(Cl)cc1)NCC1CCCO1 (stereo not drawn),65*,2,2,-2
SMILES,Calb biofilm kill,MRP resist rev,Smad3 FoxH1 inh,MRP1 act
N=C(N)c1ccc(N=Nc2c(O)ccc3c2[nH]c2ccccc23)cc1,.,.,102*,.
O=C(O)c1cc(C(=O)C(=O)c2cc(C(=O)O)c(O)c3ccccc23)c2ccccc2c1O,.,.,39,.
Nc1c2c(nc3ccn(-c4ccccc4)c(=O)c13)CCCCC2,5,6,-5,4.9*
Cn1nc(C(F)(F)F)c(C(=O)Nc2ccc(C(F)(F)F)cc2)c1Cl,.,.,.,6.2*
S=c1nc[nH]c2c1ncn2Cc1ccco1,.,.,65*,.
N#[N+]c1ccc(Nc2ccccc2)cc1,.,.,-1,.
C[N+](C)(N)Cc1csc(-c2ccc(Cl)cc2)n1,.,.,8,.
Cc1ccc(CSC(N)=Nc2ccccc2)cc1C,.,.,21,.
C[C@H]1[C@H](C)OC(=O)C[C@H](O)C[C@H](O)C[C@H](O)CC[C@H](O)[C@H](O)CC(=O)C[C@H](O)[C@H](C(=O)O)[C@H](O)C[C@H](O[C@H]2O[C@@H](C)[C@H](O)[C@@H](N)[C@@H]2O)C=CC=CC=CC=CCCC=CC=C[C@@](C)(O)[C@H]1O,.,.,4,.
COc1cc(/C=N/NC(=S)Nc2cccc(C(=O)O)c2)cc(OC)c1OC,.,.,.,4.8*
CCOc1ccc(C2NC(=O)C(C#N)=C(S)N2c2ccc(C)cc2)cc1OC (stereo not drawn),3,14,-5,-1
O=C(O)[C@@H]1[C@H](C(=O)NCc2cccnc2)[C@@H]2CC[C@H]1O2,.,.,-4,.
CN1CCCC[C@@H]1CCN1CCCCC1,.,.,-3,.
C[C@H](C(=O)c1ccccc1)[C@@H](c1ccccc1)N1CCOCC1,.,.,11,.
COC(=O)/C(=C/Nc1ccc(O)cc1)[N+](=O)[O-],5,-26,13,5.2*
CCN(CC)CC[n+]1ccc2c(C)c3[nH]c4ccc(O)cc4c3c(C)c2c1,.,.,68*,.
NC(=O)C/C=C/CC(N)=O,.,.,2,.
Cc1nnc(NC(=O)c2ccccc2Br)s1,10,-5,8,6.0*
N#CC(C#N)=CNCCN1CCN(C=C(C#N)C#N)CC1,.,.,3,.
OCCN(CCO)c1ncnc2nc[nH]c12,.,.,8,.
Oc1cccc2ccc(SSc3ccc4cccc(O)c4n3)nc12,.,.,60*,.
CCO[P@]1(=O)OC[C@@H]2O[C@H](n3cnc4c(N)ncnc43)[C@H](O)[C@H]2O1,.,.,-8,.
Oc1ccccc1C(Sc1nc2ccccc2s1)Sc1nc2ccccc2s1,.,.,78*,.
Cc1cccc(NC(=O)/C(=C\c2ccc([N+](=O)[O-])o2)NC(=O)c2ccc(Cl)cc2)c1,.,.,.,5.7*
COc1ccc(NC(=O)c2oc3ccccc3c2NC(=O)c2ccc3c(c2)OCO3)cc1,.,.,.,8.4*
SMILES,Calb biofilm kill,MRP resist rev,Smad3 FoxH1 inh,MRP1 act
O=C1OC2(c3ccc(O)cc3Oc3cc(O)ccc32)c2c1c(-c1ccccc1)c(-c1ccccc1)c(-c1ccccc1)c2-c1ccccc1,.,.,1,.
O=C(CSc1ncn[nH]1)NC12CC3CC(CC(C3)C1)C2,7,5,-9,5.1*
CNc1cccc2c1C(=O)c1ccccc1C2=O,.,.,.,-4
NS(=O)(=O)c1nc(S(=O)(=O)O)c2[nH]cnc2n1,.,.,3,.
O=C1C2C(c3ccccc3)C=CC(c3ccccc3)C2C(=O)N1C1CCCCC1 (stereo not drawn),6,7,7,-2
O=C(C(Cc1ccccc1)n1cccc1)N1CCCCC1 (stereo not drawn),-19,13,11,-3
O=C(/C=C/NNC(=O)c1ccccc1)c1ccc(Br)cc1,6,-28,10,6.0*
Cc1noc(/C=C/N(C)C)c1S(=O)(=O)N1CCCC(C(=O)NC2CCCCC2)C1 (stereo not drawn),5,-14,0,9.3*
C[N+](C)(C)/N=C/c1ccc(O)c(O)c1,.,.,13,.
CCCCOC(=O)CSc1nc(N)c(C#N)c(-c2ccc(OCC)cc2)c1C#N,9,-18,78*[fluorescence artefact?],1
COc1ccc(-c2cc3nc(C)cc(N4CC(C)CC(C)C4)n3n2)cc1 (stereo not drawn),6,7,7,5.1*

# From PubChem
